Measurements: ChEMBL document CHEMBL3988442, “University of Dundee, Small-Polar-MMV Screening Library” (2021)
In all, about 38,000 compounds went through this assay and about 1,200 (3.2%) showed an effect of 50% or more. The median lay at about -58%. The list comes from a sample in which strong results are over-represented; it also holds similar structures and randomly drawn compounds.

system: Plasmodium falciparum; assay: Calibr Malaria Delayed Death Assay SOP; format: functional, organism-based; parameters: scale not given: in the data most compounds retested in dose-response had high values; conditions: concentration 4.99e-06 (unit not given; other assays of the set use mol/L)

Compared with `COC(=O)COn1c(SC)nc2ccccc2c1=O`, `CCc1c(C)nc2ccccc2c1N1CCC(NC(C)=O)CC1` is higher in “Percent Effect” value: -26.25% for the first, 21.66% for the second.

Going from `Cc1cccnc1CN(C)c1ncnc2[nH]ccc12` to `Cc1ccc(CN(C)C(=O)c2n[nH]c(N)c2-c2ccccc2)o1`, the “Percent Effect” value rises from -141.2% to -66.55%.

First: O=C(O)C(F)(F)F.O=C(O)C(F)(F)F.c1cncc(OC[C@@H]2CCC[C@@]23CN(Cc2nccs2)CCO3)c1
Second: c1csc(COC[C@H]2CCC[C@]23CN(Cc2ccoc2)CCO3)n1
The “Percent Effect” value of the first is lower: -94.41% for the first, 34.38% for the second.

First: Cn1nc(-c2ccccc2)c(Br)c1C(=O)O
Second: CNC(=O)C1CCCN1c1nc(C)c2ccccc2n1 (stereo not given)
The “Percent Effect” value of the first is lower: -35.19% for the first, -23.49% for the second.

Compared with `O=C(C1CCOCC1)N1CCC2(CC1)CN(c1ccsc1)C(=O)CO2`, `CC(C)N(C)C(=O)C1=NOC2(CCN(C(=O)c3ccnnc3)C2)C1` (stereo not given) is lower in “Percent Effect” value: -132.3% for the first, -187.4% for the second.

First: O=C(c1cnn(-c2ccccc2Cl)c1)N1CCN(CCO)CC1
Second: Cc1cccc(N2CCN(CCCNC(=O)c3cn[nH]c3C)CC2)c1
The “Percent Effect” value of the first is higher: -76.86% for the first, -117.5% for the second.

First: COCCn1cc(CC(=O)Nc2nc[nH]n2)c2ccccc21
Second: COCCN1CCC(NCc2cccc(F)c2)C1 (stereo not given)
The “Percent Effect” value of the first is lower: -106.6% for the first, -58.84% for the second.

Going from `Cn1cc(CN2CCS(=O)(=O)C(C)(C)C2)cn1` to `CCc1nn(C)c(Cl)c1CN1CCCC2(CC1)CN(C)C(=O)O2` (stereo not given), the “Percent Effect” value falls from -18.08% to -46.66%.

Compared with `COc1ccccc1C(=O)Nc1nc2c(s1)CN(S(=O)(=O)C1CC1)CC2`, `CCc1c(C)nc2ccccc2c1N1CCC(C(=O)NC)CC1` is higher in “Percent Effect” value: -86.55% for the first, 51% for the second.

First: COc1ccc(C2(NC(=O)c3ccc(=O)n(C)n3)CCCC2)cc1
Second: CCN(c1ccc(C(=O)NCc2cc[nH]n2)cc1)C(C)C
The “Percent Effect” value of the first is lower: -78.19% for the first, 57.8% for the second.

Going from `Fc1ccc(C2CN(CCc3ccncc3)CCO2)cc1` (stereo not given) to `Fc1ccc(CNC2CCN(CCc3ccncc3)CC2)cc1F`, the “Percent Effect” value rises from -59.94% to 89.24%.

First: CCCc1cncnc1N1CCC(NCc2ccncc2)CC1
Second: CCCc1cncnc1N1CCC(NCc2ccc(O)cc2)CC1
The “Percent Effect” value of the first is higher: 65.25% for the first, 48.9% for the second.

Going from `Clc1cccc(CNC2CCN(CCc3ccncc3)CC2)c1` to `Oc1cccc(CNC2CCN(CCc3ccncc3)CC2)c1`, the “Percent Effect” value falls from 91.89% to -23.71%.

First: CCCc1cncnc1N1CCC2(CCC(=O)N(C3CCCC3)C2)CC1
Second: CCN(C(=O)CN1CCn2c(C)nnc2C1)C1=CCCCC1
The “Percent Effect” value of the first is higher: 27.32% for the first, 8.289% for the second.

First: O=C1CC(NCc2cccc(O)c2)CN1CCc1cccc(Cl)c1 (stereo not given)
Second: O=C1CN(C(=O)c2ccc(Cl)cc2)CC(O)CN1Cc1cccs1 (stereo not given)
The “Percent Effect” value of the first is lower: -115.5% for the first, -105.2% for the second.

First: CC(C)Cc1cc(NC(=O)c2cc(Cl)c[nH]2)n(C)n1
Second: CC(C)CC(NC(=O)c1ccn(C)c(=O)c1)c1ccccc1 (stereo not given)
The “Percent Effect” value of the first is higher: 10.73% for the first, -106.6% for the second.

Compared with `CC(C)N(C)CCC(=O)N1CCCC(c2ccc(C(=O)O)cc2)C1` (stereo not given), `CCN(CC)S(=O)(=O)c1ccc(CNC(=O)N2CCC(C#N)CC2)cc1` is higher in “Percent Effect” value: -175.3% for the first, -96.87% for the second.

Compared with `CC(C)CN1C[C@H]2N(c3ncccn3)CCC[C@@]2(C(=O)NCC2CC2)C1`, `c1cnn(CC2CN(Cc3nnc(C4CC4)o3)CCO2)c1` (stereo not given) is higher in “Percent Effect” value: -72.47% for the first, -40.41% for the second.

Compared with `CN(Cc1ccncc1)C1COC2(CCN(Cc3ccccn3)CC2)C1.O=C(O)C(F)(F)F.O=C(O)C(F)(F)F.O=C(O)C(F)(F)F.O=C(O)C(F)(F)F` (stereo not given), `OCC1(O)CCCN(Cc2ccccc2OCCc2ccccc2)CC1` (stereo not given) is higher in “Percent Effect” value: -49.62% for the first, 64.9% for the second.

First: Cc1ncsc1C(=O)NC1CCN(CC(N)=O)CC1
Second: Cc1csc(NC(=O)[C@@H]2C[C@H]3[C@H](CCN3S(C)(=O)=O)O2)n1
The “Percent Effect” value of the first is higher: -67.12% for the first, -110.3% for the second.

Going from `O=C(Cn1ccc2sccc2c1=O)NCCC1=CCCCC1` to `CC1CCCN(CCCNC(=O)Cc2csc(-c3ccoc3)n2)C1` (stereo not given), the “Percent Effect” value rises from -67.23% to 9.027%.

Going from `Cc1csc([C@H]2C[C@H]3CN(Cc4cc(C)on4)CC[C@@H]3O2)n1.O=C(O)C(F)(F)F` to `Cc1cc(C(=O)Nc2cnn(CC(F)(F)F)c2)nc(N2CCOCC2)n1`, the “Percent Effect” value rises from -119% to -108.9%.

Going from `N[C@@H]1CC[C@@H](Nc2nccc(CCC(F)(F)F)n2)C1` to `N[C@H]1CC[C@@H](Nc2nccc(CCC(F)(F)F)n2)CC1`, the “Percent Effect” value rises from -7.999% to 50.03%.

Going from `FC(F)(F)CCc1ccnc(N[C@H]2CC[C@H](n3cnnc3)CC2)n1` to `Cn1ncc2c(NC3CCCN(C(=O)C4CC4)C3)nc(C(C)(C)C)nc21` (stereo not given), the “Percent Effect” value falls from -55.01% to -80.8%.

Compared with `Cc1cccc(CCC(=O)Nc2ccnn2C2CCS(=O)(=O)C2)c1` (stereo not given), `Cc1ccc(C(=O)N2CC(=O)N(Cc3cccs3)CC(O)C2)cc1` (stereo not given) is higher in “Percent Effect” value: -75.57% for the first, -71.11% for the second.

Going from `O=C(NCCNc1cncc(Br)c1)c1ccc(O)cc1` to `O=C(NCCNc1ccc(Br)cn1)c1ccc(O)cc1`, the “Percent Effect” value falls from 50.22% to -25.48%.

Going from `O=C(NCCNC(=O)c1ccc(Br)cc1)c1ccc(O)cc1` to `O=C1CN(C(=O)c2ccc(F)cc2)CC(O)CN1Cc1cccs1` (stereo not given), the “Percent Effect” value rises from 27.41% to 88.73%.

First: OCCOc1ccccc1CN1CCCC(O)(CO)C1 (stereo not given)
Second: O=C1NCC2(CCCN(Cc3ccccc3OCCO)C2)O1 (stereo not given)
The “Percent Effect” value of the first is higher: -48.41% for the first, -55.51% for the second.

First: CC(=O)NCCC1CCCCN1S(=O)(=O)c1cccc(C#N)c1 (stereo not given)
Second: CS(=O)(=O)NCC1CCCCN1Cc1cccc(C#N)c1 (stereo not given)
The “Percent Effect” value of the first is higher: -38.39% for the first, -99.98% for the second.

First: CCN1CCCC1CN(CCN(C)C)S(=O)(=O)c1cccc(C#N)c1 (stereo not given)
Second: CCN1CCCC1CN(CCN(C)C)S(=O)(=O)c1ccc(C#N)cc1 (stereo not given)
The “Percent Effect” value of the first is higher: 58.76% for the first, 58.03% for the second.

Compared with `CCS(=O)(=O)N1CCC(Oc2ccc(C#N)cc2)CC1`, `O=S(=O)(NCc1ccc(S(=O)(=O)N2CCCC2)s1)c1ccc(Cl)cc1` is higher in “Percent Effect” value: -74.03% for the first, -58.72% for the second.

First: CN(C)S(=O)(=O)N1CCOCC1CC(=O)NCCOc1ccccc1 (stereo not given)
Second: CCc1noc(C)c1C(=O)NCc1cc[nH]n1
The “Percent Effect” value of the first is higher: -2.235% for the first, -11.39% for the second.

For `Cc1noc(C)c1C(=O)NCc1cc[nH]n1`, the “Percent Effect” value was -1.688%.
